Where a name gives a salt, the structure may show the parent alone.
Experiments:
Details in all cases: 20 µM
[1] = system: Salmonella enterica typhimurium; assay: growth AUC normalised to DMSO control (fraction of control); higher = less growth inhibition, active = hit call of the paper
Procedure, shortened: (§1)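 For the AUC endpoint, growth curves were integrated by the trapezoidal rule up to the exponential-to-stationary transition and normalised to DMSO controls on the same plate. The curves came from OD578 readings taken hourly for 24 h, in three biological replicates. Pathogens had been passaged anaerobically twice and inoculated at an OD578 of 0.01 into pre-reduced mGAM plates carrying 20 μM compound and 1% DMSO, sealed with breathable membranes. Medium for Haemophilus parainfluenzae also contained hemin and NAD.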

Shigella flexneri = assay: as above
Procedure, shortened: as §1

Vibrio cholerae = assay: as above
Procedure, shortened: as §1

[2] = system: Yersinia pseudotuberculosis; assay: as above
Procedure, shortened: as §1

P. vulgatus RND KO = assay: growth AUC normalised to DMSO control (median) (fraction of control); higher = less growth inhibition, active = hit call of the paper
Procedure, shortened: (§2)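 Strains were passaged twice overnight without oxygen, then grown in mGAM in 96-well plates with each approved-drug library compound at 20 μM and 1% DMSO, starting at OD578 0.01. OD578 was read hourly for 24 h inside an anaerobic incubator. Curves were truncated at entry into stationary phase, and the trapezoidal-rule area under the curve was normalised to same-plate vehicle wells. The value is the median across three biological replicates.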

P. vulgatus WT = assay: as above
Procedure, shortened: as §2

[3] = system: S. enterica typhimurium WT; assay: as above
Procedure, shortened: as §2

[4] = system: S. enterica typhimurium tolC KO; assay: as above
Procedure, shortened: as §2

Measured: growth AUC normalised to DMSO control
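For growth AUC normalised to DMSO control (median) in this document: active when median AUC fell below 0.1.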

O=C(NCCN1CCOCC1)c1ccc(Cl)cc1 [Moclobemide]
inactive: [1] 0.981 | Shigella flexneri 0.961 | Vibrio cholerae 0.957 | [2] 1.01 | P. vulgatus RND KO 0.994 | P. vulgatus WT 0.987 | [3] 0.998 | [4] 0.996

CCCCC1(COC(=O)CCC(=O)O)C(=O)N(c2ccccc2)N(c2ccccc2)C1=O [Suxibuzone]
inactive: [1] 1 | Shigella flexneri 1 | Vibrio cholerae 0.993 | [2] 1.01 | P. vulgatus RND KO 1.02 | P. vulgatus WT 1.03 | [3] 1.01 | [4] 0.985

Oc1ncnc2[nH]ncc12 [Allopurinol]
inactive: [1] 0.996 | Shigella flexneri 1.03 | Vibrio cholerae 1.02 | [2] 1 | P. vulgatus RND KO 1.03 | P. vulgatus WT 1.04 | [3] 0.999 | [4] 0.99

N=C(N)NC(=O)c1nc(Cl)c(N)nc1N [Amiloride hydrochloride dihydrate]
inactive: [1] 1.01 | Shigella flexneri 1.01 | Vibrio cholerae 1.04 | [2] 1.02 | P. vulgatus RND KO 1.03 | P. vulgatus WT 1.04 | [3] 0.982 | [4] 0.996

CC(=O)OCC(=O)[C@@]1(O)[C@H](C)C[C@H]2[C@@H]3CCC4=CC(=O)C=C[C@]4(C)[C@@]3(F)[C@@H](O)C[C@@]21C [Dexamethasone acetate]
inactive: [1] 1 | Shigella flexneri 1 | Vibrio cholerae 1 | [2] 0.999 | P. vulgatus RND KO 0.993 | P. vulgatus WT 1.02 | [3] 1.01 | [4] 0.998

CN(C)CCC=C1c2ccccc2C=Cc2ccccc21 [Cyclobenzaprine hydrochloride]
inactive: [1] 0.98 | Shigella flexneri 0.955 | [2] 0.998 | P. vulgatus RND KO 0.933 | P. vulgatus WT 0.936 | [3] 1 | [4] 0.853
active: Vibrio cholerae 0.866

CC(C)(C)C(=O)OCOC(=O)[C@@H]1N2C(=O)[C@@H](NC(=O)[C@H](N)c3ccccc3)[C@H]2SC1(C)C [Pivampicillin]
active: [2] 0.818
inactive: [1] 0.97 | Shigella flexneri 1.01 | Vibrio cholerae 0.987 | P. vulgatus RND KO 1.01 | P. vulgatus WT 1.02 | [3] 0.993 | [4] 1

Source: the supplement of paper PMC12350171
